High-throughput results as filed in PubChem.
Rows were chosen to be rich in hits. Some 6.5% of all compounds tested hit in one or more screens of this group.
MARV entry inh = qHTS for inhibitors of binding or entry into cells for Marburg Virus | Marburg virus pseudotyped entry inhibition, cell reporter | Potency, µM (top dose mostly 37.8 µM), inactives show top-dose activity change, negative = inhibition, hits mostly inhibitors | hit rate 1.8% among 300,000 | AID 540276, 2011; calls by dose curve; tested in HEK293 cells; also: potency is read from the fitted curve at half-maximal effect
FMDV inh = High Throughput Screening for Foot and Mouth Disease Virus Antivirals; Potency, µM (doses to about 57.9 µM), for inactives: at the highest dose activity change, negative = inhibition, most hits filed as inhibitors; hit rate 1.2% among 410,000; FMDV antiviral cell-based qHTS; calls by dose curve; tested in HEK293T cells; also: read-out not given here; potency is read from the fitted curve at half-maximal effect; nearly all actives have a fitted effect of over 45% in size
HCMV inh = qHTS Assay for inhibitors of the human cytomegalovirus (HCMV). HFF cells, HCMV-luciferase reporter, 72 h; active compounds read low. activity change, negative = inhibition, % at 57.5 µM. hit rate 4.5% among 410,000; in the data active = activity change below about -60%; inconclusive = no clear call, values can overlap the other calls; inactive = above about -39%
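Steps: HFFs plated, 16 h 37C; compounds added; HCMV-luciferase added to MOI 1 PFU/cell; 72 h 37C; OneGlo reagent, 5 min room temperature; luminescence read, normalized to controls.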
Vaccinia Venus = qHTS for Stage-Specific Inhibitors of Vaccinia Orthopoxvirus: Venus Reporter Primary qHTS; Vaccinia virus Venus reporter expression, fluorescence; Potency, µM (highest dose often 36.5 µM), for inactives: top-dose activity change, negative = inhibition, actives largely listed as inhibitors; hit rate 0.46% among 330,000; calls by dose curve; tested in A549 cells; also: potency is read from the fitted curve at half-maximal effect; nearly all actives have a fitted effect of over 30% in size
VACV mCherry inh = qHTS for Stage-Specific Inhibitors of Vaccinia Orthopoxvirus: mCherry Reporter Primary qHTS | Vaccinia virus mCherry reporter infection, fluorescence | Potency, µM (series often up to 36.5 µM), for the others: at the highest dose activity change, negative = inhibition, hits mostly inhibitors | hit rate 0.63% among 310,000; calls by dose curve; tested in A549 cells; also: potency is read from the fitted curve at half-maximal effect; nearly all actives have a fitted effect of over 35% in size
Lassa entry inh = qHTS for Inhibitors of binding or entry into cells for Lassa Virus | Lassa virus pseudotype entry inhibition, cell reporter | Potency, µM (doses to about 37.9 µM), for inactives: at the highest dose activity change, negative = inhibition, hits mostly inhibitors | hit rate 1.2% among 300,000; calls by dose curve; tested in HEK293 cells; also: potency is read from the fitted curve at half-maximal effect; nearly all actives have a fitted effect of over 50% in size
Starred values were filed as active, the others as inactive; i = inactive; ? = inconclusive; nt = no result given; [ ] = remark or other dose. % is scaled to controls: 0 for no effect and ±100 for the full control effect.

SMILES	MARV entry inh	FMDV inh	HCMV inh	Vaccinia Venus	VACV mCherry inh	Lassa entry inh
CCOc1ccc(N(Cc2ccccc2)C(=O)c2nc(SC)ncc2Cl)cc1	?	?	-26	-12%	-18%	-22%[46.1 µM]
Cc1ccccc1Cc1c(C)nc2nc(SCC(=O)N(C)c3ccccc3)nn2c1C	nt	0%	-15	-9%	-15%	-30%[46.1 µM]
C/C1=C\CCCCc2cc(O)ccc2OC(=O)CC1	nt	nt	-19	nt	nt	nt
COC(=O)c1ccc2c(c1)N(CC(=O)Nc1cccc(Cl)c1C)C(=O)c1ccccc1S2	nt	-3%	-34	9%	3%	19%[46.1 µM]
CN1CCN(S(=O)(=O)c2cccs2)CC1	-7%[46.1 µM]	-19%	1	-10%	i	2%
O=C1/C(=C/c2ccncc2)SC(=S)N1Cc1ccccc1	11µM*	?	-73*	-7%	-12%	-26%
COc1ccccc1N1CCN(CC(O)COc2ccc(C)cc2C(C)(C)C)CC1 (stereo unspecified)	?	-30%	-67*	-20%	-29%	1%[46.1 µM]
Cc1ccc(S(=O)(=O)N2CCN(c3nc(N(C)c4cc(Cl)ccc4O)nc4ccccc34)CC2)cc1	nt	nt	nt	-17%	-15%	nt
O=C(Nc1ccc(Cl)c(C(F)(F)F)c1)C1CCCN(S(=O)(=O)c2cccc3cccnc23)C1 (stereo unspecified)	nt	?	0	?	-29%	5.6µM*
COc1ccc2nc(SCC(=O)N3CC(=O)Nc4ccccc43)c(C#N)cc2c1	?	-20%	-100*	?	?	?
COc1cc(C)nc(-c2csc(C)n2)n1	nt	-1%	-86*	nt	nt	nt
COc1cccc(Cn2c(SCC(=O)N3CCN(c4ccc(F)cc4)CC3)nc3ccccc32)c1	6%[46.1 µM]	-27%	-15	?	-29%	nt
CC(C)(C)C1CCc2nc(NC(=O)c3ccc([N+](=O)[O-])cc3)sc2C1 (stereo unspecified)	2%[46.1 µM]	?	-74*	-2%	-16%	9%[46.1 µM]
COc1ccc2c(c1)C(NC(C)=O)CCc1cc(OC)c(OC)c(OC)c1-2 (stereo unspecified)	?	-17%	-67*	?	-10%	?
CC(C)(C)OC(=O)NCCCCCNC(=O)c1[nH]cnc1C(=O)Nc1ccccc1	nt	-29%	26	-30%	?	nt
OC[C@H]1NC[C@@H](O)[C@@H](O)[C@H]1O	nt	-14%	nt	nt	nt	nt
Oc1ccc(Br)cc1/C=N/NC(=S)NCCc1ccccc1	?	2%	-18	-11%	1µM*	-13%[46.1 µM]
C(=N\Nc1nc2ccccc2s1)/c1ccccn1	?	3.5µM*	-97*	?	13µM*	0.89µM*
Cn1cc(CNCc2ccc(OC(F)(F)F)cc2)c(-c2ccc3c(c2)OCCO3)n1	nt	?	-81*	nt	nt	nt
COc1cc(OC)c(OC)cc1CN1CCC(n2cc(C(=O)N3CCCCC3)nn2)CC1	nt	-9%	nt	-12%	-15%	nt
Cc1cc2cc(CNC(=S)NC3CCCCC3)ccc2[nH]1	-14%	11%	-63*	nt	nt	?
COc1ccccc1OCC(=O)NNc1c2ccccc2nc2ccccc12	nt	-22%	-92*	nt	nt	nt
Cc1cc(C)nc(N2CCC(C(=O)NCc3cccs3)CC2)n1	0%	24%	-93*	-4%	-15%	-14%[14.3 µM]
COc1ccc(N2CCN(C3C(=O)c4ccccc4N3C(C)=O)CC2)cc1 (stereo unspecified)	nt	-3%	0	-11%	-5%	11%[46.1 µM]
